The results in this text go back to PubChem BioAssay (NCI).

Test systems include SK-MEL-2 melanoma; EKVX NSCLC; SN12C renal; UO-31 renal; TK-10 renal; ACHN renal; CAKI-1 renal; A498 renal; CCRF-CEM leukemia; MOLT-4 leukemia.
Common to all, as to assay: NCI-60 one-dose screen, 48 h (100 = growth as untreated, 0 = no growth, -100 = all killed)
Conditions in all cases: 10 µM unless noted

Compounds without any hit were thinned out: in the full panel of roughly 83,000, 20% have a hit.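 Testing used 96-well plates and a 48-hour single-concentration exposure. Example: -40 means 40% of the starting cells died.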 A number with no mark means an inactive call. The source made the active and inactive calls. How the source made its calls: active means growth percent below 10; inactive means the rest.

As for `CCCCCCC1(C)NCCO1` (stereo not given), the growth in the assay with SK-MEL-2 melanoma was 109%; with EKVX NSCLC, 112%; with SN12C renal, 103%; with UO-31 renal it was 83.7%; with TK-10 renal, 111%; in the assay with ACHN renal, 103%. Moreover, the growth in the assay on CAKI-1 renal is 92.9%; in the assay on A498 renal, 96.1%; in the assay with CCRF-CEM leukemia it was 90.2%; in the assay on MOLT-4 leukemia, 104%.

In the case of `O=C(Nc1cccnc1Nc1ccc(F)cc1)c1cn(Cc2cccc(Oc3ccccc3)c2)nn1`, the growth in the assay on SK-MEL-2 melanoma was 73.9%; in the assay on EKVX NSCLC, 75.9%; in the assay with SN12C renal, 79.2%; in the assay with UO-31 renal, 46.7%; with TK-10 renal, 98.7%; in the assay with ACHN renal, 83.7%. Moreover, the growth with CAKI-1 renal was 78%; in the assay with A498 renal, 60.5%; in the assay with CCRF-CEM leukemia it was 63.2%; with MOLT-4 leukemia, 32%.

For `O=[N+]([O-])c1ccc(N/N=C(/C(=N/Nc2ccc([N+](=O)[O-])cc2)c2ccccc2)c2ccccc2)cc1`, the growth in the assay with SK-MEL-2 melanoma was 11.2%; with EKVX NSCLC, 94.1%; in the assay on SN12C renal, 81.4%; in the assay with UO-31 renal, 51.8%; in the assay on TK-10 renal it was 94.4%; in the assay on ACHN renal it was -1.56% (active). Also, the growth in the assay on CAKI-1 renal is 53.7%; with A498 renal, 101%; with CCRF-CEM leukemia, 90.9%; with MOLT-4 leukemia it was 73.9%.

On to `COC1C[C@H](O[C@@H]2C[C@H](O[C@@H]3C[C@H](O[C@@H]4C(=O)c5c(cc6cc(O[C@H]7C[C@@H](O[C@H]8C[C@@H](O)[C@H](O)C(C)O8)[C@H](O)C(C)O7)c(C)c(O)c6c5O)C[C@H]4C(OC)C(=O)[C@@H](O)[C@@H](C)O)OC(C)[C@H]3O)OC(C)[C@@H]2O)OC(C)[C@@H]1O` (stereo not given in full), for which the growth in the assay with SK-MEL-2 melanoma was -61.7% (active); in the assay with EKVX NSCLC it was 7.01% (active); with SN12C renal it was 2.57% (active); in the assay on UO-31 renal it was 5.02% (active); with TK-10 renal, 1.34% (active); in the assay on ACHN renal it was 6.35% (active). Besides, the growth in the assay with CAKI-1 renal was 28.6%; in the assay with A498 renal, -44.5% (active); in the assay with CCRF-CEM leukemia it was 6.53% (active); in the assay on MOLT-4 leukemia, 5.23% (active).

Consider `COc1cc(/C=C/C(=O)c2cccc(Nc3nc(Nc4ccccc4)nc(Nc4ccccc4)n3)c2)cc(OC)c1OC`, for which the growth was 53.6% in the assay with SK-MEL-2 melanoma; 66.1% in the assay on EKVX NSCLC; 84.2% in the assay on SN12C renal; 35.3% with UO-31 renal; 66.3% in the assay with TK-10 renal; 68.3% in the assay on ACHN renal. The growth in the assay with CAKI-1 renal was 75.5%; in the assay with A498 renal it was 68.8%; with CCRF-CEM leukemia, 6.56% (active); with MOLT-4 leukemia, 9.67% (active).

`CCn1c(=S)[nH]c2c(=O)n(C)c(=O)n(C)c21`: the growth with SK-MEL-2 melanoma is 103%; in the assay with EKVX NSCLC, 95.1%; with SN12C renal, 101%; in the assay on UO-31 renal, 93.9%; in the assay with TK-10 renal, 108%; with ACHN renal, 97.6%. Further, the growth in the assay on CAKI-1 renal was 102%; with A498 renal, 113%; in the assay with CCRF-CEM leukemia it was 102%; in the assay with MOLT-4 leukemia it was 98.2%.

With `COc1ccc(N2CCC(=O)NC2=S)cc1`, the growth was 102% in the assay with SK-MEL-2 melanoma; 102% with EKVX NSCLC; 98.3% in the assay on SN12C renal; 86.5% in the assay on UO-31 renal; 100% with TK-10 renal; 104% in the assay on ACHN renal. Besides, the growth was 95.4% with CAKI-1 renal, 108% with A498 renal, 111% with CCRF-CEM leukemia and 105% in the assay on MOLT-4 leukemia.

Take `COc1ccc2c3c([nH]c2c1)C(=O)c1nc(C)ccc1C3=O`: the growth in the assay with SK-MEL-2 melanoma was 66.7%; in the assay on EKVX NSCLC, 53.6%; with SN12C renal it was 38.4%; in the assay with UO-31 renal, 39.6%; with TK-10 renal, 109%; in the assay with ACHN renal, 35%. The growth in the assay on CAKI-1 renal was 51.8%; in the assay on A498 renal it was 67.6%; with CCRF-CEM leukemia, 53.2%; in the assay on MOLT-4 leukemia it was 7.34% (active).

As for `C=C(C)[C@@H]1CC[C@]2(C(=O)NCC#CCN3CCN(C)CC3)CC[C@]3(C)[C@H](CC[C@@H]4[C@@](C)(CCC#N)[C@H](C(=C)C)CC[C@]43C)[C@@H]12`, the growth with SK-MEL-2 melanoma is 91.8%; with EKVX NSCLC, 52.1%; in the assay on SN12C renal, 69.2%; with UO-31 renal, 51.6%; in the assay on TK-10 renal, 80.4%; in the assay with ACHN renal it was 70.8%. Moreover, the growth with CAKI-1 renal was 57.7%; with A498 renal, 57.5%; in the assay with CCRF-CEM leukemia, 51.3%; in the assay with MOLT-4 leukemia, 10.9%.

In the case of `COc1ccc2c(c1)c(-c1noc(C(=O)c3cn(C)c4ccc(Br)cc34)n1)cn2C`, the growth is 93.9% in the assay with SK-MEL-2 melanoma; 114% with EKVX NSCLC; 100% in the assay on SN12C renal; 76.1% in the assay with UO-31 renal; 103% in the assay on TK-10 renal; 103% in the assay on ACHN renal. For the same molecule, the growth in the assay with CAKI-1 renal is 94.2%; in the assay on A498 renal, 121%; in the assay with CCRF-CEM leukemia, 99.8%; in the assay with MOLT-4 leukemia, 82.7%.

For `CN(C)CCNc1nc2c3cc(Cl)ccc3nn2c2ccccc12`, the growth is 95.2% in the assay on SK-MEL-2 melanoma; 49.8% in the assay on EKVX NSCLC; 40.9% in the assay with SN12C renal; 28.2% in the assay with UO-31 renal; 97.8% with TK-10 renal; 22.7% with ACHN renal. In addition, the growth in the assay with CAKI-1 renal was 40.4%; in the assay on A498 renal it was -6.05% (active); in the assay with CCRF-CEM leukemia, 47.1%; in the assay on MOLT-4 leukemia it was 15.9%.

Consider `O=C1Nc2ccccc2/C1=C\c1nc(-c2ccccc2F)n2ccccc12`, for which the growth was -6.84% (active) with SK-MEL-2 melanoma; 47.6% with EKVX NSCLC; 14.5% in the assay on SN12C renal; -16.2% (active) in the assay on UO-31 renal; -6.87% (active) in the assay with TK-10 renal; -58.5% (active) with ACHN renal. Also, the growth is -13.9% (active) in the assay on CAKI-1 renal, -10.4% (active) in the assay with A498 renal, 79% in the assay on CCRF-CEM leukemia and 70.6% in the assay on MOLT-4 leukemia.

Turning to `C/C(=N\NC(=O)c1ccccc1O)c1cccc(/C(C)=N/NC(=O)c2ccccc2O)n1`, the growth was 95.2% in the assay with SK-MEL-2 melanoma; 30% in the assay with EKVX NSCLC; 55% with SN12C renal; 38.6% with UO-31 renal; 41% in the assay on TK-10 renal; 39.7% with ACHN renal. Also, the growth in the assay with CAKI-1 renal was 14.5%; with A498 renal it was 71.9%; in the assay on CCRF-CEM leukemia it was 21.8%; in the assay on MOLT-4 leukemia it was 24.5%.

For `O=C(CCCCC1CCSS1)Nc1ncnc2n[nH]c(-c3ccc(Oc4ccccc4)cc3)c12` (stereo not given), the growth is 43.6% in the assay on SK-MEL-2 melanoma; 80.5% in the assay on EKVX NSCLC; 106% in the assay on SN12C renal; 73.2% in the assay with UO-31 renal; 109% with TK-10 renal; 88.3% in the assay with ACHN renal. The growth is 97.1% in the assay on CAKI-1 renal, 123% with A498 renal, 13.7% with CCRF-CEM leukemia and -31.3% (active) in the assay on MOLT-4 leukemia.

Take `COc1ccc(C(=S)N2CCN(c3ccccc3Cl)CC2)cc1OC`: the growth was 101% in the assay with SK-MEL-2 melanoma; 97.4% in the assay on EKVX NSCLC; 100% with SN12C renal; 104% in the assay on UO-31 renal; 108% in the assay on TK-10 renal; 97.2% in the assay with ACHN renal. Further, the growth with CAKI-1 renal is 91.8%; with A498 renal, 94.6%; with CCRF-CEM leukemia, 123%; with MOLT-4 leukemia it was 76.4%.

`CC1=Nc2cnc(Nc3ccc(OCCN4CCCCC4)cc3)nc2Nc2ccccc21`: the growth in the assay with SK-MEL-2 melanoma is 50.2%; in the assay with EKVX NSCLC it was 78.3%; in the assay with SN12C renal, 49.2%; in the assay on UO-31 renal, 11%; with TK-10 renal, 64.2%; in the assay on ACHN renal, 27.1%. Further, the growth with CAKI-1 renal was 17.2%; in the assay on A498 renal, -9.49% (active); in the assay on CCRF-CEM leukemia, 70.2%; in the assay with MOLT-4 leukemia, 25.4%.

`CNC(=O)c1c(NC(=O)c2ccc(C(F)(F)F)cc2)sc2c1CCC(=O)C2`: the growth with SK-MEL-2 melanoma is -12.1% (active); in the assay on EKVX NSCLC, 9.76% (active); in the assay on SN12C renal it was 5.31% (active); in the assay on UO-31 renal, -94.3% (active); in the assay with TK-10 renal, 34.2%; in the assay with ACHN renal, -20.3% (active). For the same molecule, the growth with CAKI-1 renal was -32.9% (active); in the assay on A498 renal, -12.5% (active); in the assay with CCRF-CEM leukemia, -5.31% (active); in the assay with MOLT-4 leukemia it was 2.28% (active).
